Shown are actives, neighbours in structure and some others; about 2.1% of the full set was active somewhere.
Calb FLC – C. albicans growth inhibition with fluconazole, primary screen, CaCi-2 strain, Alamar Blue fluorescence. C. albicans CaCi-2 (fluconazole-resistant clinical isolate) + fluconazole, 48 h. growth inhibition, % (no concentration beside the values). actives 0.57% (n = 300,000). AID 1979, 2009;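 active means growth inhibition above about 58% in most replicates, limit read from the data, passing the limit was not always enough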;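 further: all wells also contain fluconazole at 8 µg/ml as a sub-toxic cotreatment; 0% = median of DMSO wells and 100% = median of geldanamycin control wells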
Rin1 Abl inh – inhibitors of Rin1-Abl protein binding, primary screen, biochemical, TR-FRET; actives 0.4% (n = 360,000); inhibition, % at 7.35 µM; Tyrosine-protein kinase ABL1 (Homo sapiens) + Ras and Rab interactor 1 (Homo sapiens), …; AID 588664, 2011; in the data active means inhibition above about 5%, passing the limit was not always enough
M18AAP inhibitor – PfM18AAP inhibitors, malaria aminopeptidase, primary screen, biochemical, QFRET, recombinant enzyme. AID 1822, 2009. M18 aspartyl aminopeptidase (Plasmodium falciparum 3D7). inhibition, % at 7.35 µM. H-Glu-NHMec fluorogenic cleavage. actives 1.2% (n = 290,000);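 active means inhibition above the campaign mean inhibition over all tested compounds plus 3 SD, cut at about 28% in these data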;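 further: 0% = plate median of test compound wells and 100% = 2 mM ZnCl2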
Fh CTSL1 inh – Fasciola hepatica cathepsin L1 inhibitors, primary screen, counter-screen for PFM18AAP inhibitor project, biochemical, QFRET, fluorogenic peptide substrate; actives 0.49% (n = 300,000); recombinant F. hepatica cathepsin L1, Z-Leu-Arg-MCA fluorescence; inhibition, % at 5.96 µM; AID 1906, 2009;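 active means inhibition above the mean of all tested compounds plus 3 SD, set per screening campaign, cut at about 17% in these data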;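 further: 0% = plate median of test compound wells and 100% = 1 µM Z-Phe-Ala-diazomethylketone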
Rin1-Abl confirm – Rin1-Abl binding inhibitor retest, confirmation, biochemical, TR-FRET; shares compounds with Rin1 Abl inh; purified proteins; inhibition, % at 7.35 µM; actives 49% (n = 1,300)
GFP quench – GFP fluorescence inhibitors and quenchers, artefact control for Rin1-Abl interaction inhibitor project, biochemical. actives 8.5% (n = 1,300). AID 602125, 2011. inhibitors/quenchers counterscreen. inhibition, % at 6.75 µM. shares compounds with Rin1 Abl inh;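 further: ABL1-eGFP fusion protein alone without its partner RIN1-SBP; 0% = protein with vehicle and 100% = wells lacking protein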
GFP quench DR – GFP fluorescence inhibitors and quenchers, dose response, artefact control for Rin1-Abl interaction inhibitor project, biochemical | shares compounds with Rin1 Abl inh | IC50, µM | AID 602182, 2012 | GFP fluorescence interference/quenching counterscreen | 230 tested, under 10 active; call rule not given here;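 further: ABL1-eGFP fusion protein alone without its RIN1 binding partner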
* = called active by the depositor; ? = inconclusive; . = no result given; ! = not confirmed by another sample. Unless noted, no stated cut-off is given here; in the data, active means inhibition above about 6.5%; inactive means the rest.

SMILES	Calb FLC	Rin1 Abl inh	M18AAP inhibitor	Fh CTSL1 inh	Rin1-Abl confirm	GFP quench	others
Cc1cccc(C(=O)N2CCCC(CCC(=O)N3CCN(c4ccccn4)CC3)C2)c1 (centres undefined)	3	8.8*	-3	1	5	-1
Cn1c(CCc2ccccc2)n[nH]c1=S	-3	-4	20	-12	.	.
CC(C)OC(=O)c1ccc(NC(=O)CSc2nc3ncccc3[nH]2)cc1	39	-1	4	-3	.	.
Cn1c(=O)c2c(nc(SCc3ccccc3F)n2C)n(C)c1=O	-8	-3	2	0	.	.
O=C(Nc1ccc(Cl)cc1)NC1CCCC1Cc1ccco1 (centres undefined)	-6	8.4*	-9	9	-2	3
Nc1nnc(CCCCc2cccs2)o1	.	7.6*	-2	.	2	0
O=C(O)CC(C(=O)O)N1C(=O)/C(=C/C=C/c2ccco2)SC1=S (centres undefined)	1	18*	31*	1	11*	13*
O=C(NCc1ccncc1)Nc1ccc(Cc2ccc(NC(=O)NCc3ccncc3)cc2)cc1	.	3	.	.	.	.
CCOC(=O)C1=C(O)C(=O)N(Cc2cccnc2)C1c1ccc(OC)cc1 (centres undefined)	3	-2	0	4	.	.
CC(Oc1cccc(Cl)c1)C(=O)Nc1nc(-c2ccccn2)cs1 (centres undefined)	0	7.1*	.	-1	-1	1
ONC(=Nc1ccc(Cl)cc1)c1ccccc1	?	1	4	-1	.	.
CC(/C=C/c1ccccc1)=N/NC(=O)c1nc2nc(C)cc(C)n2n1	-2	-1	-2	-7	.	.
C=CCn1c(C)nnc1SCC(=O)Nc1nc(C)c(C(=O)N(C)C)s1	2	13*	3	-4	0	0
O=C1C=CC2=C3c4cc(O)c(O)cc4CC3(O)COC2=C1O (centres undefined)	.	67*	.	.	73*	45*
Cc1ccc(N2C(=O)NC3(CCCCC3)C2=O)cc1	0	-5	-11	2	.	.
CCN(CC(=O)Nc1ccc(NC(C)=O)cc1)C(=O)c1ccc(Sc2nncn2C)c([N+](=O)[O-])c1	.	9.7*	.	.	0	0
COc1ccc(CNC(=O)c2ccc(NC(=O)CC3SC(N4CCCC4)=NC3=O)cc2)cc1 (centres undefined)	21	7.8*	3	-3	7.5*	-1
CCOC(=O)C1CCCN(C(=O)c2cn(C)c(=O)c3cc(OC)c(OC)cc23)C1 (centres undefined)	-3	25*	12	0	32*	0	GFP quench DR=>68
CC(=O)Nc1cccc2c1OCCO2	-7	-2	-6	0	.	.
O=C1CCc2cc(S(=O)(=O)NC(Cc3ccccc3)C(=O)N3CCN(c4ccccn4)CC3)ccc2N1 (centres undefined)	-5	1	-3	3	.	.
CC(C)c1nc(SCC(=O)Nc2ccc(N(C)C)cc2)c2ccccc2n1	-3	-2	10	3	.	.
CC12CCC(=O)N1C(C(=O)Nc1nnc(SCc3ccccc3F)s1)CS2 (centres undefined)	-5	32*	-3	1	52*	-1	GFP quench DR=>68
O=C(Nc1ccc(S(=O)(=O)N2CCCC2)cc1)C1CCN(S(=O)(=O)c2ccc(F)cc2)CC1	-5	0	.	1	.	.
CCC1CCCCN1S(=O)(=O)c1ccc(NC(=O)c2cccs2)cc1 (centres undefined)	-2	10*	-4	-4	0	-1
CCOC(=O)Nc1nnc(Cc2ccc(Cl)c(Cl)c2)s1	-21	9.3*	3	-2	-2	0
Cc1ccsc1C(=O)NNC(=O)c1ccc(NS(=O)(=O)c2cccs2)cc1	-1	10*	.	4	-1	-1
O=C1OCc2cccc([N+](=O)[O-])c21	12	-6	0	5	.	.
O=C(Cc1ccc(NC(=O)C2CCN(C(=O)C3CCCC3)CC2)cc1)Nc1cccc(C(=O)N2CCCCC2)c1	.	17*	.	.	17*	0	GFP quench DR=>68
